Only some compounds are listed: those with a hit (about 21% of all), similar ones and a draw of the others.
Pf growth 48h: Primary qHTS for delayed death inhibitors of the malarial parasite plastid, 48 hour incubation | P. falciparum luciferase growth in erythrocytes, 48 h | Potency, µM (top dose mostly 28.7 µM), for the others: at the highest dose activity change, negative = inhibition, most hits filed as inhibitors | actives 5.9% (n = 310,000); further: potency means the concentration at half of the fitted maximal effect; on the % scale 0 is the no-effect control and ±100 the full control effect
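Luminescence readout; reporter = integrated firefly luciferase in P. falciparum. RBC culture at 2% hematocrit, 0.1% parasitemia final, 37 C/5% CO2; decreased signal taken as growth inhibition.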
Shiga inhibitor: A qHTS for Small Molecule Inhibitors of Shiga Toxin; inhibition, % at 38.7 µM; Vero cells, Shiga toxin protein synthesis inhibition reporter; AID 2315, 2010; actives 9.2% (n = 290,000); in the data active means inhibition mostly above about 28%, no sharp cut-off; inactive means mostly below about 43%; further: 0% is about no effect
HCMV antiviral: qHTS Assay for inhibitors of the human cytomegalovirus (HCMV); HFF cells, HCMV-luciferase reporter, 72 h; active compounds read low; activity change, negative = inhibition, % at 57.5 µM; actives 4.5% (n = 410,000); AID 1259415, 2018; in the data active means activity change below about -60%; inconclusive means no clear call, values can overlap the other calls; inactive means above about -39%; further: on the % scale 0 is the no-effect control and ±100 the full control effect
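After 16 h attachment at 37C, HFF cells received test compound and HCMV-luciferase (1 PFU/cell); reporter luminescence read 72 h later, data normalized against buffer-only and known inhibitor Salinomycin.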
Pf growth 96h: Primary qHTS for delayed death inhibitors of the malarial parasite plastid, 96 hour incubation; P. falciparum luciferase reporter growth, 96 h; Potency, µM (highest dose often 28.7 µM), without a hit: at the highest dose activity change, negative = inhibition, most hits filed as inhibitors; actives 6.9% (n = 320,000); AID 504834, 2011; further: potency means the concentration at half of the fitted maximal effect; on the % scale 0 is the no-effect control and ±100 the full control effect
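Compounds incubated with erythrocytes infected by luciferase-expressing P. falciparum (2% hematocrit, 0.05% parasitemia final) for 96 hours, 37 C in 5% CO2. Growth inhibition scored as decreased luciferase luminescence.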
CHX counter: Cycloheximide Counterscreen for Small Molecule Inhibitors of Shiga Toxin | cell reporter, cycloheximide protein synthesis inhibition counterscreen | max response, % | actives 12% (n = 300,000); in the data active means max response mostly above about 13%, no sharp cut-off; inactive means mostly below about 14%; further: read at 38.3 µM for the half of the compounds with a filed dose; 0% is about no effect
HCV inh: qHTS Assay for Inhibitors of Hepatitis C Virus (HCV) | actives 3.4% (n = 340,000) | AID 651820, 2012 | Huh7.5.1 HCVcc-Cre infection, luciferase reporter, 44 h | Potency, µM (titrated, usually from 41.8 µM), for inactives: at the highest dose activity change, negative = inhibition, actives largely listed as inhibitors; further: potency means the concentration at half of the fitted maximal effect; on the % scale 0 is the no-effect control and ±100 the full control effect
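Cells seeded at 1,000/well and cultured 4 h, then compounds added followed by HCVcc-Cre virus (~0.5 moi). After 44 h further culture, luciferase substrate was added, plates held 15 min at room temperature, and luminescence read for 15 sec.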
Starred values were filed as active, the others as inactive; i = inactive; ? = inconclusive; nt = not tested or not shown. Unless noted, the call rests on the fitted dose curve; in most records, active means well fitted inhibition curve with a large enough effect; inconclusive means small, poorly fitted or top-dose-only effect, or another doubt; inactive means no such curve, though single readings can be large or run the other way.

SMILES	Pf growth 48h	Shiga inhibitor	HCMV antiviral	Pf growth 96h	CHX counter	HCV inh
Cc1ccc(-c2ccnc3c(Cl)c(C)nn23)cc1	3.4%	-5.0	-22.2	1.9%	-2.8	-8.6%
N#Cc1cccc(NCC(=O)Nc2ccc3c(c2)OCCO3)c1	412.5%	63.4*	292.3	i	27.3*	-11.5%
CCc1ccc(NC(=O)N2c3ccccc3Sc3ccccc32)cc1	nt	nt	-17.4	nt	nt	nt
COc1ccc(CCN(C)C(=O)C2CCN(Cc3cccc(OC)c3OC)CC2)cc1OC	6.0%	-12.9	-22.2	0.0%	12.0	6.6%
CC(=O)Nc1ccc(S(=O)(=O)NC2CC(=O)N(c3ccc4c(c3)OCCO4)C2)cc1 (centres undefined)	?	nt	-18.5	-25.4%	nt	12.2%
CCCCCCCNC(=O)C1(CC2CC(c3ccc(Cl)cc3)=NO2)CCNCC1 (centres undefined)	-77.3%	-1.9	-99.7*	6.57µM*	0.3	8.5%
Cc1ccc(C(CC(=O)Nc2cc(C)cc(C)c2)N2Cc3ccccc3C2=O)cc1 (centres undefined)	nt	nt	-9.5	nt	nt	nt
COc1ccc(C(=O)N2CCn3c(nnc3C(=O)N3CCCCC3)C2)cc1	nt	nt	7.8	nt	nt	nt
COc1cccc(CNc2ccc(N3CCCCC3)cc2)c1OC	0.522µM*	34.2*	?	-18.2%	30.2*	-12.1%
CCOC(=O)C1CCN(C(=O)C2CCN(c3nn4c(=O)cc(C)nc4s3)CC2)CC1	?	-5.0	23.3	?	-8.0	4.9%
Cc1nn(Cc2ccc(Cl)cc2)c(C)c1NC(=O)CSc1n[nH]c(C)c1[N+](=O)[O-]	-11.7%	-13.6	-2.7	13.1µM*	0.7	-25.7%
CNS(=O)(=O)c1cccc(C(=O)OCCCOC(=O)c2cccc(S(=O)(=O)NC)c2)c1	8.2%	-17.7	-16.9	?	-3.0	11.2µM*
O=C(CSc1nnc(CNc2ccc(F)cc2)o1)c1ccccc1	?	32.5	-29.4	14.7%	21.5*	0.2%
CC(C)CNC(=S)NC1CC2CCCC(C1)N2Cc1cccs1 (centres undefined)	13.1µM*	9.9	9.6	3.7µM*	-1.1	-4.3%
CCc1cccc(C)c1NC(=O)CN1CCN(Cc2ccccc2Cl)S1(=O)=O	nt	nt	0.0	nt	nt	nt
COC(=O)NC(=C(Cl)Cl)S(=O)(=O)c1ccccc1	?	128.2*	-31.2	?	81.8*	11.2µM*
COc1nc(NCc2cccnc2)nc(NC2CCCCC2)n1	?	34.8*	18.2	?	71.3*	14.0%
O=c1[nH][nH]c2ccccc2c1=O	-4.3%	10.4	43.0	61.5%	-2.8	22.9%
CCOC(=O)c1c(C)[nH]c(C(=O)OCC(=O)N(C)c2c(N)n(Cc3ccccc3)c(=O)[nH]c2=O)c1C	?	nt	?	?	nt	-23.2%
COc1ccc(CCC(C)Nc2cccc(F)c2)cc1 (centres undefined)	?	13.2	12.8	?	18.4*	-19.9%
CC12CCC=CC1C(c1ccc(Br)cc1F)N(Cc1ccccc1)C2=O (centres undefined)	nt	15.5	nt	nt	-2.0	nt
O=C(CCCl)N(Cc1nc2ccccc2c(=O)[nH]1)Cc1cccs1	-17.9%	3.5	-5.6	12.0%	1.6	25.0%
O=C(Nc1ccccc1)c1cc(C2CCCN(C(=O)CCc3ccccc3)C2)on1 (centres undefined)	nt	nt	-17.7	nt	nt	nt
CC(/C=C1\SC(=Nc2cccnc2)NC1=O)=C\c1ccccc1	-1.4%	6.4	11.3	-24.3%	-1.0	?
CN(C)CCCN1C(=O)c2cccc3cccc(c23)C1=O	?	20.6	-63.9*	0.0%	9.7	?
O=P(OC1CCCCC1)(OC1CCCCC1)C(O)c1ccc(Cl)cc1Cl (centres undefined)	1.85µM*	13.1	-28.0	nt	-3.7	-24.6%

Source: PubChem BioAssay (National Center for Advancing Translational Sciences (NCATS))
